BRCT inh red – qHTS Assay for Inhibitors of BRCT-Phosphoprotein Interaction (Red Fluorophore). Breast cancer type 1 susceptibility protein (Homo sapiens), P38398. BRCT-phosphopeptide binding, red fluorescence polarization. actives 0.03% (n = 75,000). Potency, µM (doses to about 76.9 µM), for inactives: at the top dose activity change, negative = inhibition, most hits filed as inhibitors; note: % is set by controls: 0 for no effect and ±100 for the full control effect
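Fluorescence polarization: 100 nM His-tagged BRCA1 BRCT with 100 nM TAMRA-labelled phospho-BACH1 decapeptide, phosphate buffer pH 7.3 with 150 mM NaCl, DTT, 0.01% Tween 20; 12 min RT. Binding inhibition seen as FP decrease.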
USP2a inhib – qHTS Assay for Inhibitors of Ubiquitin-specific Protease USP2a; Ubiquitin carboxyl-terminal hydrolase 2 (Homo sapiens), O75604; USP2a enzymatic assay, qHTS inhibition; Potency, µM (titrated, usually from 38.3 µM), without a hit: at the highest dose activity change, negative = inhibition, most hits filed as inhibitors; actives 0.1% (n = 60,000); AID 927, 2007; note: potency is the fitted concentration of half-maximal effect; nearly all actives have a fitted effect of over 60% in size
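20 nM USP2 core + cpd, 30 min RT; add 20 nM Ub-PLA2/20 uM NBD C6-HPC; read Ex460/Em535 at 0 h and 2.5 h. Normalized to NEM; qHTS curve fit/classification.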
YjeE inh – qHTS Assay for Inhibitors of YjeE. tRNA threonylcarbamoyladenosine biosynthesis protein TsaE (Escherichia coli (strain …. purified YjeE enzyme, qHTS inhibition assay. Potency, µM. actives 0.05% (n = 71,000). AID 605, 2007
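Fluorescence polarization of a BODIPY Texas Red–ADP probe (2 uM) bound to purified YjeE (10 uM) was read after 15 min room-temperature incubation with compounds. Loss of polarization marks inhibitors; ADP serves as titrated control.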
BRCT inh green – qHTS Assay for Inhibitors of BRCT-Phosphoprotein Interaction (Green Fluorophore). Potency, µM (series often up to 76.9 µM), for the others: at the top dose activity change, negative = inhibition, usual class: inhibitors. BRCA1 BRCT-phosphopeptide binding, green fluorescence polarization. actives 0.05% (n = 75,000). Breast cancer type 1 susceptibility protein (Homo sapiens), P38398;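 note: potency is the fitted concentration of half-maximal effect; plate controls were peptide without protein for full effect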
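Compounds were incubated for 12 min at room temperature with a complex of 100 nM fluorescein-tagged pBACH1 decapeptide and 250 nM His-tagged BRCT protein. Buffer was phosphate pH 7.3 with EDTA, DTT and Tween 20. Disruption of binding lowers the polarization signal.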
Hsp90 Hop PPI – qHTS Assay for Disrupters of an Hsp90 Co-Chaperone Interaction. Hsp90 C-terminal peptide / TPR2A (Hop) interaction, human. AlphaScreen TPR2A-His6 binding biotin-Hsp90 C-terminal peptide. Potency, µM (highest dose often 57 µM), for the others: top-dose activity change, negative = inhibition. actives 0.44% (n = 71,000); active = well fitted curve in either direction with a large enough effect; inconclusive = small, poorly fitted or top-dose-only effect, or another doubt; note: potency is the fitted concentration of half-maximal effect; % is set by controls: 0 for no effect and ±100 for the full control effect
UbGFP stabilizer – Ubiquitin-GFP Assay. 67,000 tested, under 10 active. AID 526, 2006. Potency, µM (doses to about 45.9 µM), for the others: at the highest dose activation (GFP accumulation), most hits filed as activators. Ubiquitin-GFP reporter cells, proteasome inhibition, GFP fluorescence; response scale: untreated = 0%, 10 µM MG-132 = 100%; active = well fitted activation curve with a large enough effect, not every such curve was filed as active; inconclusive = small, poorly fitted or top-dose-only effect, or another doubt; inactive = no such curve, though single readings can be large or run the other way; note: potency is the fitted concentration of half-maximal effect
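Proteasome blockade was scored as a rise in GFP-expressing U2OS cells carrying a ubiquitin(G76V)-GFP construct, imaged after 4 hr compound treatment at 37 °C across a 46 uM–2.9 nM series.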
* = called active by the depositor; i = inactive; ? = inconclusive; . = not tested or not shown; ! = not active in a repeat; [ ] = remark or other dose. Compounds with a hit are over-represented: about 0.47% of the library has one in this group of screens. Unless noted, calls come from the whole dose curve; as a rule, active = well fitted curve in the direction sought with a large enough effect; inconclusive = small, poorly fitted or top-dose-only effect, or another doubt; inactive = no such curve, though single readings can be large; an effect the other way counts as inactive or inconclusive.

SMILES	BRCT inh red	USP2a inhib	YjeE inh	BRCT inh green	Hsp90 Hop PPI	UbGFP stabilizer
CC1=C(C(=O)OCCOC(C)C)C(c2cccnc2)C2=C(CCCC2=O)N1 (stereo not drawn)	0%	6%	i	-2%	-2%	-10%
Cc1ccc(-n2nc3c([n+]2[O-])CCc2c-3no[n+]2[O-])cc1	-1%	2µM*	i	-2%	-1%	0%
N#C/C(=C\c1ccc(O)c(O)c1)C(=O)NCCCNC(=O)/C(C#N)=C/c1ccc(O)c(O)c1	-2%	-14%	i	-1%	2µM*	-2%
O=C1c2c(O)ccc(O)c2C(=O)c2c(NCCNCCO)ccc(NCCNCCO)c21	-5%	31%	79µM*!	-2%[3.08 µM]	16µM*!	7%[20.5 µM]
CC(C)(C)CC(C)(C)c1ccc(O)c(Cc2ccc(Cl)cc2Cl)c1	-1%	10µM*	.	1%[3.08 µM]	.	.
COc1cc(-c2ccc(N=Nc3ccc4c(S(=O)(=O)O)cc(S(=O)(=O)O)c(N)c4c3O)c(OC)c2)ccc1N=Nc1ccc2c(S(=O)(=O)O)cc(S(=O)(=O)O)c(N)c2c1O	?	77%[17.1 µM]	50µM*	40µM*!	4µM*!	-5%
O[C@@H](c1cc(-c2ccc(Cl)cc2)nc2ccccc12)[C@@H]1CCCCN1	2%[15.4 µM]	.	i	1%[15.4 µM]	-5%[11 µM]	12%[9.17 µM]
COC(=O)CSc1nc(N2CCCCC2)c2c(c1C#N)CCCC2	0%	13µM*	i	2%	3%	6%
CCOC(=O)CSc1nc2ccccc2c(=O)n1C1CCCC1	-1%	-1%	i	-2%	-3%	4%
CCC(=O)OCC(=O)[C@@]1(OC(=O)CC)[C@H](C)C[C@@H]2[C@@H]3[C@H]([C@@H](O)C[C@@]21C)[C@]1(C)C=CC(=O)C=C1C[C@@H]3Cl	1%[34.4 µM]	36%[17.1 µM]	i	-1%[34.4 µM]	-7%[26 µM]	1%[20.5 µM]
Cc1conc1NC(c1cccs1)c1ccc2cccnc2c1O (stereo not drawn)	0%	46%	i	2%	25µM*	-5%
O=C1c2ccccc2C(=O)c2c(NC3CCCCC3)ccc(Nc3ccc(S(=O)(=O)O)cc3)c21	-22%[15.4 µM]	.	13µM*	-17%[15.4 µM]	4µM*	5%[9.17 µM]
O=C1CCC[C@@H](C2=CCCCC2=O)C1	1%[15.4 µM]	.	.	-1%[15.4 µM]	.	.
O=C(O)CCNc1ncnc2nc[nH]c12	-1%[15.4 µM]	.	i	1%[15.4 µM]	-1%[11 µM]	2%[9.17 µM]
Nc1nc(-c2ccco2)c(-c2ccco2)s1	-20%	16%	i	-14%	?	1%
CCSc1nnc(NC(=O)c2ccccn2)s1	0%	8%	i	0%	7.9µM*	-1%
O=C(COC(=O)c1ccccn1)Nc1nccs1	0%	3%	i	-1%	-2%	-3%
CCCCOC(=O)CN1C(=O)c2ccc(C(=O)OCCCC)cc2C1=O	-2%	-5%	i	3%	25µM*	0%
C=CCn1c(=O)c(C(=O)NCCNCC)c(O)c2ccccc21	0%	13µM*	i	3%	-7%	6%
COc1cccc(Nc2ncc3nc(-c4cccs4)c(=O)n(CCC#N)c3n2)c1	1%	169%	i	-10%	-2%	6.3µM*
C[C@H](NC(=O)/C(C#N)=C/c1ccc(O)c(O)c1)c1ccccc1	-1%	-15%	i	-2%	7.9µM*!	4%
CCOC(=O)c1ccc(NCc2ccc3c(c2)OCO3)cc1	-2%	13µM*	i	-5%	?	-11%
COc1cccc(Cn2c(=O)c(-c3ccc(Cl)cc3)nc3cnc(N(C)C)nc32)c1	-1%	69%	i	0%	-1%	5%
CC(=O)OC[C@@H]1O[C@@H](O/N=C2/C[C@@H](O)[C@@H](O)[C@@H]3[C@@H]4C(=O)N(C[C@@H]5CCCO5)C(=O)[C@H]4CC[C@@H]23)[C@H](OC(C)=O)[C@H](OC(C)=O)[C@@H]1OC(C)=O	1%[15.4 µM]	.	.	0%[15.4 µM]	.	.
Cc1cccc(-c2cc3nc4c(c(N5CCC6(CC5)OCCO6)n3n2)CCCC4)c1	0%	-1%	i	2%	-1%	-2%
SMILES	BRCT inh red	USP2a inhib	YjeE inh	BRCT inh green	Hsp90 Hop PPI	UbGFP stabilizer
NNc1nncc2ccccc12	0%	-10%	i	0%[3.08 µM]	13µM*!	2%[20.5 µM]
CCC(Cl)CC(Cl)C(Cl)C(Cl)C(Cl)C(C)Cl (stereo not drawn)	0%	.	i	1%	32µM*	.
CCC(C)NC(=O)c1ccccc1C(=O)NC(C)CC (stereo not drawn)	-2%	5%	i	-2%	-2%	-16%
CC(C)NC[C@@H](O)COc1ccccc1-n1cccc1	0%	.	i	0%	-8%	2%
COc1ccc(-c2cc3nc(-c4ccccc4)cc(N4CCC5(CC4)OCCO5)n3n2)cc1	-2%	9%	i	-2%	16µM*	5%
c1ccc(-c2cccc(-c3ccccn3)n2)nc1	1%	2%	i	-1%	3.2µM*	0%
CCN(CC)c1ccc2c(c1)CCCN2	1%	12%	i	-4%	16µM*	-2%
O=C(O)C1=C/C(=C(/c2ccccc2)c2cc(C(=O)O)c(O)c3ccccc23)c2ccccc2C1=O	-1%[15.4 µM]	.	i	-2%[15.4 µM]	-3%[11 µM]	-2%[9.17 µM]
COc1ccc(C(=O)N2CCC3(CCCN(C(=O)NC(C)C)C3)CC2)cc1	1%	10µM*	i	-3%	0%	-10%
CC(C)N(C)C	1%	.	i	1%	-2%	.
O=C(O)[C@H]1CCCC[C@@H]1C(=O)Nc1nc2ccccc2[nH]1	0%[15.4 µM]	.	i	1%[15.4 µM]	1%[11 µM]	-1%[9.17 µM]
c1coc(-c2nc(-c3ccco3)c(-c3ccco3)nc2-c2ccco2)c1	?	?	i	13µM*	?	2%
CCN(CC)C(=O)c1sc2nc(-c3ccncc3)[nH]c(=O)c2c1C	0%	-2%	i	-1%	0%	-15%
O=C1c2ccccc2C(=O)c2c(O)c(O)cc(O)c21	40µM*	-84%	.	-21%	.	.
Cc1cccc(CNc2ncnc3ccc(-c4ccc(C(=O)N(C)C)cc4)cc23)c1	-1%	66%	i	6%	?	-5%
Cc1cc(O)c2c(c1)C(=O)c1cc(O)cc(O)c1C2=O	-2%	3%	i	3%	5µM*!	8%
Cc1cc2nc3c(=O)[nH]c(=O)nc-3n(CC(O)C(O)C(O)CO)c2cc1C (stereo not drawn)	-9%	63%	i	13µM*!	-6%	5%
CCOC(=O)CCCc1sc(N)nc1-c1[nH]c(=O)[nH]c1C	-3%	3%	i	-1%	4µM*	-1%
COc1ccc(NC(=O)N2CCCC3(CCN(C(=O)c4ccncc4)CC3)C2)cc1	-1%	-13%	i	-3%	-2%	-3%
CCn1nc(NC(=O)c2ccncc2)c2cc3ccccc3nc21	-1%	11%	i	-3%	0%	.
